Bioassay records (PubChem)
The full list was thinned out, with hits kept by preference.
Tg IFNy HTS = inhibitors of Toxoplasma gondii growth with IFN-gamma. Toxoplasma gondii growth in IFN-gamma-treated host cells; active compounds read low. activity change, negative = inhibition, % (no concentration beside the values). 69,000 tested, 3.8% active; in the data active = activity change below about -70%, passing the limit was not always enough;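 note: host cells are HeLa cells infected with Toxoplasma gondii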
* marks the source's active call; other numbers are inactive results; i = inactive; ! = not active in a repeat.

SMILES	Tg IFNy HTS
C=CCN(C(=O)CCN1CCCCO1)C1CCCC1	-3
CNC(=O)c1ccc(-c2nc(CN3CCN(S(C)(=O)=O)CC3)c(C)o2)cc1	-8
C(=C\c1cccc(N2CCNCC2)c1)/c1ccccc1	3
Cc1ccc(-c2cc(O)c3c(c2)CN(Cc2ccoc2)CCO3)s1	4
CCOC1CC2(CCN(C(=O)c3ccno3)CC2)C1	32
CCNC(=O)c1cc2c(c(-c3cccc(-c4cccc(C(=O)N(C)C)c4)c3)n1)[C@H](CCO)N([S@@](=O)C(C)(C)C)C2	-31
CCn1ccnc1CC1COc2ccccc2O1 (stereo not drawn)	-18
COc1nc(Nc2ccccc2)nc(OC)n1	-116*
COc1cccc(OCCN2CCN(c3ncnc4c3CCNC4)CC2)c1	-53
CN(C)CCOc1ccc(/C(=C(/CCCl)c2ccccc2)c2ccccc2)cc1	-88*
CO[C@@H]1CCN(C(=O)C2CCOCC2)[C@H]2CN(Cc3ccncc3)C[C@@H]12	0
N#Cc1c(-c2ccccc2)cc(-c2ccccc2)nc1SCc1nnc(-c2ccccc2)o1	-100*
CC(O)(C(=O)N1CCC(N2CCC(C(=O)NC3CC3)CC2)CC1)c1ccccc1 (stereo not drawn)	-6
CCN1CCN(CC2(O)CCCN(CCCc3ccccc3)C2=O)CC1 (stereo not drawn)	0
COc1ccc(CN2C[C@@H]3CCN(C(=O)c4ccno4)CC[C@H]3S2(=O)=O)cc1	-6
CCN(CC)CCCNC(=O)c1ccc2ccc(N3CCC(C)CC3)n2c1	-46
COc1cccc(CNc2ncc(-c3ccncc3)c(-c3cccs3)n2)c1	-52
COC(=O)Nc1nc2ccc(C(=O)c3cccs3)cc2[nH]1	-87*
CC(C)(C)n1nc(-c2cccc3ccccc23)c2c(N)ncnc21	-76*!
Cc1ccc(-n2c(SCc3nc(-c4ccccc4C)oc3C)nc3c(=O)[nH]cnc32)cc1	109
CCOC(=O)C(C)NC(=O)c1cc(-c2cccnc2)n[nH]1 (stereo not drawn)	12
CN(C)CCNC(=O)c1ccc2onc(-c3coc(C4CC4)n3)c2c1	-40
Cn1cnc([N+](=O)[O-])c1Sc1ncnc2nc[nH]c12	-86*
CCOC(=O)c1[nH]c(C)c(C(C)=O)c1C	38
CC(=O)Nc1ccc(O)c(C(=O)N2CCC3(CCOCC3)CC2)c1	-4
SMILES	Tg IFNy HTS
O=C(COc1ccc(Cl)cc1)NCCc1csc(-c2cccc(F)c2)n1	-47
Fc1ccccc1CNCCC(Cc1ccccc1)c1ccc2c(c1)OCO2 (stereo not drawn)	-66
Cc1noc(C)c1C(=O)Nc1ccc(Cl)cc1	10
O=S(=O)(c1ccc(F)cc1)N1CCCc2ccccc21	-12
COc1cc(C(=O)O)ccc1NC(=O)[C@@H]1N[C@@H](CC(C)(C)C)[C@](C#N)(c2ccc(Cl)cc2F)[C@H]1c1cccc(Cl)c1F	-80*
O=C(NCc1cnc2n1CCN(Cc1ccccn1)C2)C1CC1	-4
COCCN1C(=O)N(Cc2ccccc2)C2(CCN(Cc3cccc(-c4ccccc4C)c3)CC2)C1=O	4
Cn1c(-c2ccccc2)cnc1NC(=O)c1cccn(CC(=O)N2CCCC2)c1=O	19
COc1cccc(S(=O)(=O)N(C)C[C@@H]2OCc3ccccc3-c3c(n(C)c4ccccc34)C(=O)N([C@@H](C)CO)C[C@@H]2C)c1	-43
COC(=O)c1[nH]c(C(=O)OC)c(O)c1O	35
Cc1cc(C)n(-c2ccc(C(=O)Nc3nnc(CCc4ccccc4)s3)cc2)n1	-26
Cc1ccc(CNC(=O)c2nc(Nc3ccccc3)c3ccccc3n2)cc1	57
Cc1ccccc1-c1ccc2c(c1)O[C@@H](CN(C)C(=O)Nc1ccc(C(F)(F)F)cc1)[C@@H](C)CN([C@H](C)CO)S2(=O)=O	66
Cc1c(-c2nc(-c3ccc(C(F)(F)F)cc3)no2)n(C)oc1=O	224
CO[C@H]1CN(C)C(=O)c2cc(NC(=O)c3cccc(F)c3)ccc2OC[C@@H](C)N(C)C[C@H]1C	8
COc1ccc(-c2nnc(-c3nc(Nc4cccc(SC)c4)c4ccccc4n3)o2)cc1	118
C[C@H](CO)N1C[C@H](C)[C@@H](CN(C)Cc2ccc(-c3ccccc3)cc2)Oc2c(NS(C)(=O)=O)cccc2C1=O	-52
O=C(C1CCC1)N1CC[C@H]2CN(Cc3ccccc3)S(=O)(=O)[C@@H]2CC1	-18
CO[C@@H]1CN(C)C(=O)c2cc(NC(=O)C3CCCCC3)ccc2OC[C@@H](C)N(Cc2cccnc2)C[C@H]1C	1
O[C@@H]1CN(CCCC2CCCC2)CC[C@H]1c1ccc2c(c1)OCO2	-26
Cc1noc(C)c1NC(=O)NCCOc1ccccc1	2
CC(=O)O[C@H]1C(=O)[C@@]2(C)C([C@H](OC(=O)c3ccccc3)[C@]3(O)C[C@H](OC(=O)[C@H](O)[C@@H](NC(=O)c4ccccc4)c4ccccc4)C(C)=C1C3(C)C)[C@]1(OC(C)=O)CO[C@@H]1C[C@@H]2O (stereo partly drawn)	-79*
CCCC(=O)N1CCC2(CC1)Nc1ccccc1NC2=O	281
Cc1nn(C(=O)Nc2cccc(Cl)c2)c(C)c1Cc1csc2ccc(Cl)cc12	-85*
CO[C@@H]1CC[C@H]2CCOc3c(C#N)cccc3C(=O)N(C)C[C@@H](OC)[C@@H](C)C(=O)N(C)C[C@H]1O2	-32
SMILES	Tg IFNy HTS
CN(Cc1cccnc1)C1CCN(C(=O)c2ccccn2)C(C(=O)O)C1 (stereo not drawn)	-74*
O=C(CCCCCCC(=O)Nc1ccccc1)NO	-84*!
CCc1cn[nH]c1C1CCN(Cc2cn[nH]c2-c2ccc(F)cc2)CC1	1
COc1ccc(Cl)cc1NC(=O)CSCc1ccc(Cl)cc1	-53
COc1ccc(-c2ccc(C(=O)N3CCCC(c4ccccc4)CC3)cn2)cc1 (stereo not drawn)	-27
COc1ccc(C(=O)NCCc2csc(-c3ccc(Cl)cc3)n2)cc1OC	15
O=C(COc1ccc(Cl)cc1)N1CCC2(CC1)Nc1ccccc1-n1cccc12	-8
COc1ccc(S(=O)(=O)NCCc2sc(-c3ccc(OC)c(OC)c3)nc2C)cc1C	185
CC(C)Cc1cc(C(=O)NCc2cnn3ccccc23)n(C)n1	-34
Cc1n[nH]c(C)c1Sc1nc2ccccc2s1	42
CC(c1ccccc1)n1c(SCC(=O)c2csc3ccccc23)n[nH]c1=O (stereo not drawn)	-79*
COCCN(C)C[C@@H]1CCC[C@@H]2CN(Cc3nccs3)C[C@H]21	-4
COc1ccc2c(c1OC)C(=O)OC2[C@H]1c2c(cc3c(c2OC)OCO3)CCN1C (stereo partly drawn)	24
CCN1c2cc(C)ccc2-n2cccc2C12CCN(S(=O)(=O)c1c(C)cc(C)cc1C)CC2	-118*
CN1C(=O)c2cc(NC(=O)C3CCOCC3)ccc2OC[C@@H]2O[C@@H](CC(=O)NCC3CCCCC3)CC[C@H]21	9
Cn1c(=O)c(-c2noc(-c3ccc(Cl)cc3)n2)cn(-c2ccccc2)c1=O	-6
Cc1oc(-c2ccccc2Cl)cc1C(=O)N1CCNC(=O)CC1	-31
Cc1cnn(Cc2nc(-c3ccc(NC(=O)c4ccc(C)s4)cc3)oc2C)c1	104
COc1ccc(-c2nc(N3CCN(c4cccc(C(F)(F)F)c4)CC3)c3ccccc3n2)cc1	6
Cn1nc(CNc2ncccn2)c2c1CNCC2	2
O=C(c1ccccn1)N1CC[C@H]2CNS(=O)(=O)[C@@H]2CC1	5
COc1ccc2c3c([nH]c2c1)[C@@H](CO)N(C(C)=O)CC31CN(C(=O)CN2CCOCC2)C1	212
CCc1ccccc1NC(=O)NCC(c1cccnc1)c1c[nH]c2ccccc12 (stereo not drawn)	53
